“And” between values parts separate entries of the source, which are not always exact repeats. Identical values can stand only once. Results filed as inconclusive are left out. Some structures have more than one record in an assay (separate samples or runs), and their calls can disagree. The source made the active and inactive calls. Unless noted, calls follow the shape of the dose curve; as a rule, active = well fitted curve in the direction sought with a large enough effect in the repeat runs; inconclusive = weak or mixed curves; inactive = no such curve, though single readings can be large; an effect the other way counts as inactive or inconclusive.
Tests used:
[1] = qHTS assay to identify aromatase inhibitors - cell viability counter screen (AID 743084);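 also: cells stimulated with testosterone during compound exposure; nearly all actives have a fitted effect of over 55% in size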; also: potency is read from the fitted curve at half-maximal effect
[2] = molecular target: Aryl hydrocarbon receptor (Homo sapiens) (UniProt P35869); assay: qHTS assay to identify small molecule that activate the aryl hydrocarbon receptor (AhR) signaling pathway (AID 743085); also: nearly all actives have a fitted effect of over 15% in size; also: potency is read from the fitted curve at half-maximal effect;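 as to activation: HG2L7.5c1 human HepG2 liver cells with stably integrated DRE-driven firefly reporter; series mostly up to about 70 µM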
Method in brief: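 Luminescence read-out: ONE-Glo reagent, 30 min at room temperature, in HG2L7.5c1 HepG2 reporter cells treated 24 h at 37C. Viability was measured beforehand by CellTiter-Fluor fluorescence after 30 min at 37C.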

[3] = qHTS assay to identify small molecule that activate the aryl hydrocarbon receptor (AhR) signaling pathway - cell viability counter screen (AID 743086); also: nearly all actives have a fitted effect of over 45% in size; also: potency is read from the fitted curve at half-maximal effect
Method in brief: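 HepG2-AhR-luc (HG2L7.5c1) cells, 4000/well, treated 24 h at 37 C with compound; viability measured as CellTiter-Fluor fluorescence after 30 min in the same wells as the luciferase read.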

[4] = molecular target: Peroxisome proliferator-activated receptor gamma (Homo sapiens) (UniProt P37231); assay: qHTS assay to identify small molecule agonists of the peroxisome proliferator-activated receptor gamma (PPARg) signaling pathway (AID 743094; active = well fitted activation curve with a large enough effect in the signal ratio in the repeat runs, not every such curve was filed as active; the % refers to the signal ratio)
Method in brief: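 Quantitative HTS agonist mode: stable HEK293H line with UAS-beta-lactamase reporter under PPARg control, 17 h compound exposure at 37C, fluorescence after 1 h FRET substrate loading at room temperature.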

[5] = qHTS assay to identify small molecule antagonists of the peroxisome proliferator-activated receptor gamma (PPARg) signaling pathway - cell viability counter screen (AID 743194); also: nearly all actives have a fitted effect of over 55% in size; also: potency is read from the fitted curve at half-maximal effect
Method in brief: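 Cytotoxicity counter screen in PPARg-bla HEK293H cells, same wells as reporter assay. Compounds plus 50 nM rosiglitazone (final) for 17 h at 37 C, then viability read by CellTiter-Glo luminescence.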

[6] = qHTS assay for small molecule agonists of the antioxidant response element (ARE) signaling pathway - cell viability counter screen (AID 743203; calls by dose curve; also: nearly all actives have a fitted effect of over 55% in size; also: potency is read from the fitted curve at half-maximal effect)
Method in brief: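 Seeded at 2,000 cells/well, ARE-bla HepG2 cells were incubated 5 hrs before compound addition. After 16 hrs of treatment at 37C with 5% CO2, CellTiter-Glo reagent was added and luminescence read 30 min later.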

[7] = qHTS assay for small molecule activators of the heat shock response signaling pathway - cell viability counter screen (AID 743209); also: nearly all actives have a fitted effect of over 50% in size; also: potency is read from the fitted curve at half-maximal effect
Method in brief: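 First, HSE-bla HeLa cells were seeded at 1500 cells/well and kept overnight at 37 C. Next, compounds were pinned in and incubated 5 h. After the FRET substrate step, CellTiter-Glo was added and luminescence read 30 min later.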

[8] = qHTS assay for small molecule activators of the heat shock response signaling pathway (AID 743210; active = well fitted activation curve with a large enough effect in the signal ratio in the repeat runs, with a control signal flat, not every such curve was filed as active; the % refers to the signal ratio; also: series mostly up to about 63 µM)
Method in brief: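 HSE-bla HeLa cells (beta-lactamase reporter under heat shock response elements), plated overnight, then exposed to compounds 5 h at 37 C; LiveBLAzer B/G FRET substrate added, 2.5 h at room temperature, fluorescence intensity read.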

[9] = qHTS assay for small molecule agonists of the antioxidant response element (ARE) signaling pathway (AID 743202; active = well fitted activation curve with a large enough effect in the signal ratio in the repeat runs, not every such curve was filed as active; the % refers to the signal ratio; also: potency is read from the fitted curve at half-maximal effect)
Method in brief: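 ARE-bla HepG2 cells (beta-lactamase reporter under the antioxidant response element), plated 5 hours, then exposed to compounds 16 hours at 37 C. LiveBLAzer B/G FRET substrate added for 2 hours at room temperature; fluorescence intensity read.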

[10] = molecular target: Peroxisome proliferator-activated receptor gamma (Homo sapiens) (UniProt P37231); assay: qHTS assay to identify small molecule antagonists of the peroxisome proliferator-activated receptor gamma (PPARg) signaling pathway (AID 743191; calls by dose curve; also: series mostly up to about 63 µM; nearly all actives have a fitted effect of over 30% in size)
Method in brief: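 GeneBLAzer PPARg UAS-bla HEK293H cells, 5 h post-plating, exposed to compounds 17 h at 37C. LiveBLAzer B/G FRET substrate added for 1 h at room temperature; beta-lactamase reporter read by fluorescence intensity.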

Measured: Potency

Aryl hydrocarbon receptor (Homo sapiens), sequence (P35869 whole entry, looked up): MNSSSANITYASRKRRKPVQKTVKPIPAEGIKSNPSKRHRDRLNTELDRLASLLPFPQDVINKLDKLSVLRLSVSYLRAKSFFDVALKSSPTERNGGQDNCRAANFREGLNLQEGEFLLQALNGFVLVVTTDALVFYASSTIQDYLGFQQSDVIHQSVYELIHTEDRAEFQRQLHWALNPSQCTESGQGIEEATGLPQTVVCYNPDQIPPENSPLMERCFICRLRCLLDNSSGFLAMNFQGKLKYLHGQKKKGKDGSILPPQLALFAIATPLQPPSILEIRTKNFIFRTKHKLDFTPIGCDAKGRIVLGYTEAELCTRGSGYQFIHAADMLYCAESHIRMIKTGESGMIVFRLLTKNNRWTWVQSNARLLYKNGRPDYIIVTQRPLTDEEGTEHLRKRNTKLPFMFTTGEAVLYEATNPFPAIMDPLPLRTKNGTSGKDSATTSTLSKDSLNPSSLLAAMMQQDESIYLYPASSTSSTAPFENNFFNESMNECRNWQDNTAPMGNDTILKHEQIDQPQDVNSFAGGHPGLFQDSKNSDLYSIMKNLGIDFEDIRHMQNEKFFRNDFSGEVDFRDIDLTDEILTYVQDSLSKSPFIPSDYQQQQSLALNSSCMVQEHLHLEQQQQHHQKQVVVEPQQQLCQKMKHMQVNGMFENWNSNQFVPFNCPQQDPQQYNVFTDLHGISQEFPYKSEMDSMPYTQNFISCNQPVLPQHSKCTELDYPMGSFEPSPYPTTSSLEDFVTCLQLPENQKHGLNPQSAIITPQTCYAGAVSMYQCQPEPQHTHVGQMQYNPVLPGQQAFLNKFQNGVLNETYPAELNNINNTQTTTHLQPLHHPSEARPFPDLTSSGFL
Peroxisome proliferator-activated receptor gamma (Homo sapiens), sequence (P37231 whole entry, looked up): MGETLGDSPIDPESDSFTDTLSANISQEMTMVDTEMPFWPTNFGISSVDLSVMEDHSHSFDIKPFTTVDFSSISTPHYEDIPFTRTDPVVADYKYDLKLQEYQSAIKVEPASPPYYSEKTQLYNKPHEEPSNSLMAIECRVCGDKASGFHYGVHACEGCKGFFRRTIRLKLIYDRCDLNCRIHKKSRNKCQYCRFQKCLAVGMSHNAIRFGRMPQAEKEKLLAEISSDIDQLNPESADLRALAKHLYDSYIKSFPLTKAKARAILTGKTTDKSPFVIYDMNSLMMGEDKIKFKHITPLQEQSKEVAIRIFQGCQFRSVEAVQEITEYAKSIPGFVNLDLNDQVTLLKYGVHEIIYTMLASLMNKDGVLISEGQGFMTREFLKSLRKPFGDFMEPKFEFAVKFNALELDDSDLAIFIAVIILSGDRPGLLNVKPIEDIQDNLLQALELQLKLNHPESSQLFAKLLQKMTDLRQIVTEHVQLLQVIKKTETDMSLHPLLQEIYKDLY

CC(=O)OCC(C)OC(C)=O (configuration not stated)
not listed: [8] | [9] | [10]
inactive: all other assays above

CO[Si](CCCNc1ccccc1)(OC)OC
not listed: [6] | [9] | [10]
inactive: all other assays above

C[C@]12CCC(=O)C=C1CC[C@@H]1[C@@H]2[C@@H](O)C[C@@]2(C)[C@H]1CC[C@]2(O)C(=O)COC(=O)CCC(=O)O
not listed: [8] | [10]
inactive: all other assays above

Nc1c(Cl)cc(Cl)cc1Cl
not listed: [8] | [10]
inactive: all other assays above

Oc1c(Cl)cc(Cl)c2cccnc12
inactive: [1] | [3]
active: [2] 4.73 µM

CCCC(C)c1ccccc1O (configuration not stated)
not listed: [10]
inactive: all other assays above

CCC(N)(CO)CO
not listed: [8] | [9] | [10]
inactive: all other assays above

Cc1ccc(O)c(C(C)(C)C)c1
61 µM (active) and inactive: [3]
17.2 µM (active) and inactive: [1]
inactive: [2] | [4]
30.6 µM (active) and inactive: [6]

C[C@H]1[C@H]2CC[C@H]3[C@@H]4CC=C5C[C@@H](N(C)C)CC[C@]5(C)[C@H]4CC[C@]23CN1C
not listed: [5] | [10]
inactive: all other assays above

O=C(OC[C@H]1O[C@@H](OC(=O)c2cc(O)c(O)c(OC(=O)c3cc(O)c(O)c(O)c3)c2)[C@H](OC(=O)c2cc(O)c(O)c(OC(=O)c3cc(O)c(O)c(O)c3)c2)[C@@H](OC(=O)c2cc(O)c(O)c(OC(=O)c3cc(O)c(O)c(O)c3)c2)[C@@H]1OC(=O)c1cc(O)c(O)c(OC(=O)c2cc(O)c(O)c(O)c2)c1)c1cc(O)c(O)c(OC(=O)c2cc(O)c(O)c(O)c2)c1
active: [1] 18.8 µM | [3] 21.1 µM and 16.5 µM
inactive: [2]

COc1ccc(-c2ccc3cc(C(=O)O)ccc3c2)cc1C12CC3CC(CC(C3)C1)C2
active: [6] 23.7 µM
inactive: [1] | [2] | [3] | [4]

C/C=C(\C)C(=O)OCc1ccccc1
not listed: [7] | [8] | [10]
inactive: all other assays above

CC(=O)S[C@@H]1CC2=CC(=O)CC[C@]2(C)[C@H]2CC[C@@]3(C)[C@@H](CC[C@@]34CCC(=O)O4)[C@H]12
inactive: [1] | [2] | [3]

O=C(c1ccc(O)cc1O)c1ccc(O)cc1O
active: [2] 21.7 µM
inactive: [1] | [3] | [4] | [5] | [6]

COc1cc(/C=C/C(=O)O[C@H]2CC[C@]34C[C@]35CC[C@]3(C)[C@@H]([C@H](C)CCC=C(C)C)CC[C@@]3(C)[C@@H]5CC[C@H]4C2(C)C)ccc1O
not listed: [8] | [9] | [10]
inactive: all other assays above

O=Cc1cc(O)ccc1Br
inactive: [1] | [2] | [3] | [4] | [6]

CCCCCCCCCCC=O
not listed: [5] | [7] | [10]
inactive: all other assays above

CC[C@H](c1ccc(O)cc1)[C@@H](CC)c1ccc(O)cc1
inactive: [1] | [2] | [3] | [4] | [7]
active: [9] 4.22 µM
54.5 µM (active) and inactive: [6]

CN(C)[C@@H]1C(=O)C(C(N)=O)=C(O)[C@@]2(O)C(=O)C3=C(O)c4c(O)ccc(Cl)c4[C@@H](O)[C@H]3C[C@@H]12
not listed: [9] | [10]
inactive: all other assays above

NNC(=O)c1cccc(C(=O)NN)c1
active: [2] 27.3 µM
not listed: [4] | [8]
inactive: all other assays above

CCCC/C=C/CCCCO
not listed: [5] | [8] | [10]
inactive: all other assays above

Oc1cccc2cc3cccc(O)c3c(O)c12
inactive: [1] | [2] | [3] | [4] | [6] | [7]

Fc1ccc(C(c2ccc(F)cc2)N2CCN(C/C=C/c3ccccc3)CC2)cc1
inactive: [1] | [2] | [3]

C[C@@H]1C[C@H]2[C@@H]3CCC4=CC(=O)C=C[C@]4(C)[C@@]3(Cl)[C@@H](O)C[C@]2(C)[C@@]1(OC(=O)c1ccco1)C(=O)CCl
inactive: [1] | [2] | [3] | [4]
active: [9] 13.3 µM

CCCCCOC(=O)CCCC
not listed: [5] | [8] | [10]
inactive: all other assays above

CCOC(=O)O[C@]1(C(=O)OCCl)CC[C@H]2[C@@H]3CCC4=CC(=O)C=C[C@]4(C)[C@H]3[C@@H](O)C[C@@]21C
active: [9] 10.6 µM
not listed: [10]
inactive: all other assays above

CCCCCCCCCCCCCCCS(=O)(=O)Oc1ccccc1
not listed: [8] | [9] | [10]
inactive: all other assays above

CC(C)(C)NC(=O)[C@@H]1C[C@@H]2CCCC[C@@H]2CN1C[C@@H](O)[C@H](Cc1ccccc1)NC(=O)[C@H](CC(N)=O)NC(=O)c1ccc2ccccc2n1
active: [1] 11.9 µM and 13.9 µM | [3] 26.6 µM and 22 µM
inactive: [2]

O=c1[nH]cnc2nc[nH]c12
not listed: [10]
inactive: all other assays above

CCCCN(CCCC)C(=O)N(CCCC)CCCC
not listed: [7] | [8] | [9]
inactive: all other assays above

CNC(=O)c1ccccc1
not listed: [8] | [9] | [10]
inactive: all other assays above

N=C1C=CC(=C(c2ccc(N)cc2)c2ccc(N)cc2)C=C1
active: [1] 8.63 µM | [3] 17.2 µM | [5] 6.92 µM | [6] 61.1 µM
inactive: [2] | [4]

CCN(C(=O)N(CC)c1ccccc1)c1ccccc1
inactive: [1] | [2] | [3] | [10] | [5] | [6]

O=[N+]([O-])c1cc(Cl)c(Cl)c(Cl)c1Cl
inactive: [2] | [3] | [4]
active: [1] 60.9 µM | [9] 3.42 µM

Cc1cc(O)c2ccccc2c1O
active: [2] 9.44 µM | [6] 13.3 µM | [7] 9.44 µM
inactive: [1] | [3] | [4]

CCCC(c1cc(C(C)(C)C)c(O)cc1C)c1cc(C(C)(C)C)c(O)cc1C
inactive: [2] | [3]
active: [1] 49.2 µM | [5] 17.6 µM | [6] 17.4 µM | [7] 12.5 µM

Cc1ccc(-n2nc(C(C)(C)C)cc2NC(=O)Nc2ccc(OCCN3CCOCC3)c3ccccc23)cc1
active: [2] 15 µM
inactive: [1] | [3] | [5] | [9] | [6]

CCN(CCC#N)c1ccc(N=Nc2c(Cl)cc([N+](=O)[O-])cc2Cl)cc1
active: [1] 24.3 µM | [3] 27.3 µM
inactive: [2] | [5] | [6] | [7]

O=C(c1ccc(F)cc1)C1CCN(CCn2c(=O)[nH]c3ccccc3c2=O)CC1
inactive: [1] | [2] | [3] | [5] | [9] | [6]

CCCCC(CC)CN=C(N)NC(N)=NCCCCCCN=C(N)NC(N)=NCC(CC)CCCC (configuration not stated)
inactive: [2]
active: [1] 26.6 µM | [3] 21.1 µM | [5] 11.9 µM | [6] 9.44 µM | [7] 23.7 µM

CCC(C)(C)C1CCCCC1OC(C)=O (configuration not stated)
inactive: [1] | [2] | [3] | [10] | [5] | [6]

CCCCCCCC[N+](CCCCCCCC)(CCCCCCCC)CCCCCCCC
inactive: [2]
active: [1] 21.6 µM | [3] 43.2 µM | [5] 10.9 µM | [6] 13.7 µM | [7] 4.89 µM

CCCCCCCCCCCCCCCC[N+](C)(C)CCN(Cc1ccc(OC)cc1)c1ncccn1
active: [5] 26.6 µM
inactive: [1] | [2] | [3]

N/C(=N\N=C\c1ccc(Cl)cc1)N/N=C/c1ccc(Cl)cc1
active: [2] 13.3 µM | [5] 21.1 µM | [6] 29.8 µM
inactive: [1] | [3]

CCCCc1oc2ccc(NS(C)(=O)=O)cc2c1C(=O)c1ccc(OCCCN(CCCC)CCCC)cc1
inactive: [2]
active: [1] 29.8 µM | [3] 26.6 µM | [5] 29.8 µM | [6] 26.6 µM | [7] 29.8 µM

CSc1ccc(C(=O)c2[nH]c(=O)[nH]c2C)cc1
inactive: [1] | [2] | [3] | [5] | [9] | [6]

C1CCCC1
not listed: [4] | [7] | [9]
inactive: all other assays above

O=C1CCCc2c1cc1ccc3cccc4ccc2c1c34
inactive: [1] | [3] | [5] | [6]
active: [2] 69.4 µM

O=C(Oc1cccc2cccnc12)c1ccccc1
active: [1] 21.1 µM
inactive: [2] | [3] | [5]

CCCC1O[C@@H]2C[C@H]3[C@@H]4CCC5=CC(=O)C=C[C@]5(C)[C@H]4[C@@H](O)C[C@]3(C)[C@]2(C(=O)CO)O1 (some centres not stated)
active: [9] 30.7 µM and 54.5 µM
inactive and 61.2 µM (active): [1]
not listed: [4] | [10]
inactive: all other assays above

C[C@H](CCC(=O)O)[C@H]1CC[C@H]2[C@@H]3CC[C@@H]4C[C@H](O)CC[C@]4(C)[C@H]3CC[C@]12C
inactive: [1] | [2] | [3]
active: [5] 21.8 µM and 49 µM

Source: PubChem BioAssay (Tox21)
